# Measured values published in PMC5540273 (PLoS ONE, 2017).
# What was measured:
# Conditions in all cases: concentration: 1 μM, replicates: in singlicate; n = 1
# NIM1 = test system: T1, NIM1
# T1 construct: gene MGC42105
# NLK = test system: NLK
# OSR1 = test system: T2, OSR1
# T2 construct: gene OXSR1
# PAK1 = test system: PAK1
# PAK2 = test system: PAK2
# PAK3 = test system: PAK3
# PAK4 = test system: PAK4
# PAK6 = test system: PAK6
# PAK7 = test system: PAK7
# PCTK1 = test system: T3, PCTK1
# T3 construct: gene CDK16
# 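Also: KINOMEscan kinase panel screen.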
smiles,measurement,setting,value
CC(C)c1nc(-c2ccc(F)c(NS(=O)(=O)c3c(F)cccc3F)c2)c(-c2ccnc(Nc3ccc(N4CCOCC4)nc3)n2)s1 [GSK1804250],%Inh,NIM1,0%
same,%Inh,NLK,96.3%
same,%Inh,OSR1,7%
same,%Inh,PAK1,5%
same,%Inh,PAK2,11%
same,%Inh,PAK3,36%
same,%Inh,PAK4,0%
same,%Inh,PAK6,0%
same,%Inh,PAK7,10%
same,%Inh,PCTK1,94.6%
Cc1ccc(Nc2ccnc(Nc3ccc(C)c(F)c3)n2)cc1O.Cl [GW582868],%Inh,NIM1,3%
same,%Inh,NLK,62%
same,%Inh,OSR1,8%
same,%Inh,PAK1,0%
same,%Inh,PAK2,0%
same,%Inh,PAK3,0%
same,%Inh,PAK4,0%
same,%Inh,PAK6,0%
same,%Inh,PAK7,0%
same,%Inh,PCTK1,0%
COC(=O)Nc1nc2ccc(Oc3ccc(NC(=O)Nc4cc(C(F)(F)F)ccc4F)cc3)cc2[nH]1.Cl [GW654607],%Inh,NIM1,0%
same,%Inh,NLK,34%
same,%Inh,OSR1,15%
same,%Inh,PAK1,0%
same,%Inh,PAK2,0%
same,%Inh,PAK3,22%
same,%Inh,PAK4,0%
same,%Inh,PAK6,0%
same,%Inh,PAK7,0%
same,%Inh,PCTK1,4%
Cn1cc(-c2ccc3c(c2)CCN3C(=O)Cc2cc(F)cc(F)c2F)c2c(N)ncnc21 [GSK2634140],%Inh,NIM1,8%
same,%Inh,NLK,0%
same,%Inh,OSR1,14%
same,%Inh,PAK1,16%
same,%Inh,PAK2,12%
same,%Inh,PAK3,35%
same,%Inh,PAK4,0%
same,%Inh,PAK6,0%
same,%Inh,PAK7,0%
same,%Inh,PCTK1,6%
CN(C)CCOc1ccc(-c2cc(-c3ccc(Cl)c(O)c3)c(-c3ccncc3)[nH]2)cc1.Cl.Cl [SB-684387],%Inh,NIM1,40%
same,%Inh,NLK,66%
same,%Inh,OSR1,7%
same,%Inh,PAK1,8%
same,%Inh,PAK2,6%
same,%Inh,PAK3,0%
same,%Inh,PAK4,0%
same,%Inh,PAK6,0%
same,%Inh,PAK7,20%
same,%Inh,PCTK1,1%
COc1cccc(C2=C(Nc3cccc(O)c3)C(=O)NC2=O)c1 [SB-390771],%Inh,NIM1,16%
same,%Inh,NLK,15%
same,%Inh,OSR1,8%
same,%Inh,PAK1,7%
same,%Inh,PAK2,5%
same,%Inh,PAK3,32%
same,%Inh,PAK4,0%
same,%Inh,PAK6,100%
same,%Inh,PAK7,26%
same,%Inh,PCTK1,15%
Cl.N#CCc1ccc(Nc2nccc(Nc3ccc(Oc4ccccc4)cc3)n2)cc1 [GW639905],%Inh,NIM1,14%
same,%Inh,NLK,0%
same,%Inh,OSR1,11%
same,%Inh,PAK1,0%
same,%Inh,PAK2,10%
same,%Inh,PAK3,47%
same,%Inh,PAK4,0%
same,%Inh,PAK6,0%
same,%Inh,PAK7,0%
same,%Inh,PCTK1,0%
CC(C)(C)c1ccc(C(=O)Nc2cn3cc(-n4ccnc4)ccc3n2)cc1,%Inh,NIM1,3%
same,%Inh,NLK,0%
same,%Inh,OSR1,0%
same,%Inh,PAK1,30%
same,%Inh,PAK2,42%
same,%Inh,PAK3,20%
same,%Inh,PAK4,10%
same,%Inh,PAK6,6%
same,%Inh,PAK7,0%
same,%Inh,PCTK1,6%
